# From PubChem BioAssay (Tox21)
# “And” between values parts separate entries of the source, which are not always exact repeats. Identical values can stand only once. Records with an inconclusive call do not appear. A structure can be active in one record and inactive in another. The source made the active and inactive calls. Calls come from the whole dose curve; as a rule, active = well fitted cell-killing curve with a large enough effect in the repeat runs; inconclusive = weak or mixed curves, or effect the other way; inactive = no such curve, though single readings can be large or run the other way.
# Assay: qHTS assay to identify small molecule antagonists of the thyroid receptor (TR) signaling pathway - cell viability counter screen (AID 743064); note: nearly all actives have a fitted effect of over 50% in size
# Settings: GH3.TRE-Luc viability, CellTiter-Fluor, 24 h; series mostly up to 70.3 µM
# Description: National Center for Advancing Translational Sciences [NCATS]
# NIH Chemical Genomics Center [NCGC]
# U.S. Environmental Protection Agency [EPA]
# National Institutes of Environmental Health Sciences [NIEHS]
# National Toxicology Program [NTP]
# U.S. Food and Drug Administration [FDA]
# Thyroid receptor (TR), a nuclear hormone receptor, plays an important role in development, proliferation, differentiation, metabolism, brain function, and cardiovascular system. […] To profile the Tox21 10K compound library in TR signaling, a cell-based GH3-TRE-Luc assay (GH3.TRE-Luc cell line, developed by the laboratory of Dr. Albertinka J. Murk, Wageningen University) was used to measure the inhibition of TR. GH3 (rat pituitary tumor) cells stably expressing a TR activity sensor consisting of two TR response elements and a luciferase reporter gene. The cytotoxicity of the Tox21 compound library against the GH3.TRE-Luc cell line was tested in parallel by measuring the cell viability using CellTiter-Fluor assay (Promega, Madison, WI) in the same wells.
# Tox21 Assay Protocol Summary:
# GH3.TRE-Luc cells were dispensed at 1500 cells/4 uL/well into 1536-well white solid bottom plates using a Multidrop Combi dispenser (Thermo Fisher Scientific Inc., Waltham, MA). After the assay plates were incubated at 37 C for 4 hours, 23 nL of library compound or DMSO controls was transferred to the assay plates by a pintool station (Kalypsys, San Diego, CA), followed by addition of 1 ul of T3 (1 nM, final concentration in the wells) to stimulate TR transactivation. The assay plates were incubated at 37 C for 23.5 h, and then 1 uL of CellTiter-Fluor reagent (Promega, Madision, WI) of measuring cytotoxicity was added to each well using a Bioraptr Flying Reagent Dispenser (FRD) workstation (Beckman Coulter, Indianapolis, IN, USA). The plates were incubated at 37C and 5% CO2 for additional 30 min, and fluorescence intensity was measured by a ViewLux plate reader (PerkinElmer, Shelton, CT).
# Potency is the fitted concentration of half-maximal effect.
row,Structure (SMILES),Potency
1,CC(=O)SC[C@@H](Cc1ccccc1)C(=O)NCC(=O)OCc1ccccc1,inactive
2,CCC1OCC(COc2ccc(Oc3ccccc3)cc2)O1 (stereo not given),inactive
3,Oc1ccc2cc(SSc3ccc4cc(O)ccc4c3)ccc2c1,inactive and 61.1 µM (active)
4,CC(C)(C)C(=O)OCOC(=O)[C@@H]1N2C(=O)[C@@H](NC(=O)[C@H](N)c3ccccc3)[C@H]2SC1(C)C,inactive
5,CC[C@H]1O[C@]2(CC[C@@H]1C)C[C@@H]1C[C@@H](C/C=C(\C)C[C@@H](C)/C=C/C=C3\CO[C@@H]4[C@H](O)C(C)=C[C@@H](C(=O)O1)[C@]34O)O2,6.06 µM (active)
6,CCCCCCCCCCCCCCCCCC[N+](C)(C)C,12.2 µM (active)
7,Cc1cccc(S(=O)(=O)O)c1C,inactive
8,O=C1C=CC(=O)N1,9.95 µM (active)
9,O=C(O)c1cc(O)c2c(c1)C(=O)c1cccc(O)c1C2=O,inactive
10,CCN(CCC#N)c1ccc(N=Nc2c(Cl)cc([N+](=O)[O-])cc2Cl)cc1,24.3 µM (active)
11,CCN(C(=O)N(CC)c1ccccc1)c1ccccc1,inactive
12,CCC(C)(C)C1CCCCC1OC(C)=O (stereo not given),inactive
13,O=C(O)c1ccc(Cl)c(Cl)c1,inactive
14,CCCCC(CC)COP(=O)(O)OCC(CC)CCCC (stereo not given),27.4 µM (active)
15,Cc1cc(O)c(C(C)(C)C)cc1C(C)(C)C,24.3 µM (active)
16,CCCCCCCC/C=C\CCCCCCCCOCCO,25.1 µM (active)
17,C=CC(=O)OCC(CO)(COCC(COC(=O)C=C)(COC(=O)C=C)COC(=O)C=C)COC(=O)C=C,1.52 µM (active)
18,CCOC(=O)O[C@H](C)OC(=O)c1ccc2c(c1)cc(C(=O)NC1CCN(C(C)C)CC1)n2Cc1cc(-c2ccc(Cl)s2)on1,5.09 µM (active)
19,CCCN(CCC)C(=O)C(CCC(=O)OCCCN1CCN(CCOC(=O)Cc2c(C)n(C(=O)c3ccc(Cl)cc3)c3ccc(OC)cc23)CC1)NC(=O)c1ccccc1 (stereo not given),13.3 µM (active)
20,CC(C)CCCCCCCCCCCCCCC(=O)O,inactive

row,Structure (SMILES),Potency
1,Oc1ccc(Cl)cc1Sc1cc(Cl)ccc1O,11.9 µM (active) and 7.68 µM (active)
2,COc1cc(-c2ccc(N=C=O)c(OC)c2)ccc1N=C=O,inactive
3,O=C(O)c1c(Cl)cccc1Cl,inactive
4,CC(C)n1nc(-c2cc3cc(O)ccc3[nH]2)c2c(N)ncnc21,0.106 µM (active)
5,O=C(Oc1cccc2cccnc12)c1ccccc1,13.3 µM (active)
6,Oc1cc2ccccc2c2ccccc12,10.9 µM (active)
7,Cc1cc(O)c(Cl)c(C)c1Cl,17.2 µM (active)
8,CCc1cc(Cc2cc(CC)cc(C(C)(C)C)c2O)c(O)c(C(C)(C)C)c1,7.7 µM (active)
9,Clc1ccccc1C(c1ccccc1)(c1ccccc1)n1ccnc1,8.04 µM (active) and 21.7 µM (active)
10,Cc1cccc(CN2CCN(C(c3ccccc3)c3ccc(Cl)cc3)CC2)c1 (stereo not given),12.7 µM (active)
11,CCCCCCCCNC(C)C(O)c1ccc(SC(C)C)cc1 (stereo not given),5.31 µM (active)
12,CCCCCCCCCCCCc1ccc(O)cc1,13.7 µM (active)
13,CCCCCCCC[N+](CCCCCCCC)(CCCCCCCC)CCCCCCCC,3.43 µM (active)
14,O=C1CCCc2c1cc1ccc3cccc4ccc2c1c34,inactive
15,O=C(Nc1cccc(Cl)c1)OCC#CCCl,24.3 µM (active)
16,Cc1ccc(O)c(C(C)(C)C)c1,17.2 µM (active) and inactive
17,Cc1cc(CCN2CCN(c3nsc4ccccc34)CC2)cc2c1NC(=O)CC2(C)C,43.3 µM (active)
18,CCCCCCCCCCCC[N+](C)(C)CCCCCCCCCCCC,24.3 µM (active)
19,CS(=O)(=O)CCNCc1ccc(-c2ccc3ncnc(Nc4ccc(OCc5cccc(F)c5)c(Cl)c4)c3c2)o1,inactive
20,Cn1cc(C(=O)[C@@H]2CCc3nc[nH]c3C2)c2ccccc21,inactive
